Sampled rows, rich in hits. Any-hit rate of the full collection: about 3.6%.
BoNT A protease: inhibitors of Botulinum neurotoxin A light chain protease; multiplex microsphere protease substrate cleavage, flow cytometry; inhibition, % at 10 µM; 360,000 compounds, 0.17% hits; AID 588499
BoNT-F LC inh: blocks Botulinum neurotoxin F light chain protease | Multiplex microsphere protease cleavage assay, flow cytometry | inhibition, % at 10 µM | 360,000 compounds, 0.22% hits | AID 588497; in the data active = inhibition above about 35%, passing the limit was not always enough; inconclusive = no clear call, values can overlap the other calls
3CLpro inhibitor: SARS-CoV 3CLpro protease inhibition; P0C6X7; recombinant SARS-CoV 3CLpro, quenched FRET peptide cleavage; inhibition, % at 6 µM; 290,000 compounds, 0.14% hits; in the data active = inhibition above about 12%
Anthrax LF inh2: inhibitors of Bacillus anthracis lethal factor protease | P15917 | multiplex microsphere protease cleavage assay, LF | inhibition, % at 10 µM | 360,000 compounds, 0.12% hits | AID 588501
Target sequence (P15917 whole entry, looked up): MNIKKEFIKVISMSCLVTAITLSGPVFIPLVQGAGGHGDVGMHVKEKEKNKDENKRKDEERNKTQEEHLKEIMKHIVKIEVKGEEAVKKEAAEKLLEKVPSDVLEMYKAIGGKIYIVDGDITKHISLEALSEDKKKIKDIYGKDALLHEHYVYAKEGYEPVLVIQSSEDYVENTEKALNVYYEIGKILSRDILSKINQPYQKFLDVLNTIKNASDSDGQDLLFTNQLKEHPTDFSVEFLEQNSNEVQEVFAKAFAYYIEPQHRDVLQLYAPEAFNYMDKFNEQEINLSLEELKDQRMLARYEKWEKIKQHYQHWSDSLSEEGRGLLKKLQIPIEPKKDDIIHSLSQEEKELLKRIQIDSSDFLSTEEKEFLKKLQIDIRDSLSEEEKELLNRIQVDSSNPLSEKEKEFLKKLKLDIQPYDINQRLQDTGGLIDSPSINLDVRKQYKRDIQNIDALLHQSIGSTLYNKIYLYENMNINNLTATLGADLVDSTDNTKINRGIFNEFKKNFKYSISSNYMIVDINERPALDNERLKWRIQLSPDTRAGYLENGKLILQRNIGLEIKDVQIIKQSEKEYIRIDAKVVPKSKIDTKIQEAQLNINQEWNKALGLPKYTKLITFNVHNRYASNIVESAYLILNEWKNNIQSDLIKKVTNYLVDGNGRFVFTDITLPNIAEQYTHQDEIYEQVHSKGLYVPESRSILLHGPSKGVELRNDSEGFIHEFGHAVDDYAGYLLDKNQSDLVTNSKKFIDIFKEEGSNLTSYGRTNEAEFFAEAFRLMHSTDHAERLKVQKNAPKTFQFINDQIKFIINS
Bead autofluor: flagged as autofluorescent in microsphere protease counterscreen. AID 624483. 360,000 compounds, 3.1% hits. compound autofluorescence counterscreen, microsphere flow cytometry; stronger effect = higher value. fluorescence intensity (concentration not given with the values); in the data active = fluorescence intensity above about 16000; inconclusive = no clear call, values can overlap the other calls
BJeLR viability: kills HRASV12-expressing BJeLR cells; inhibition, % (no concentration beside the values); 300,000 compounds, 0.17% hits; BJeLR (HRASV12) viability, CellTiter-Glo ATP luminescence, 48 h; in the data active = inhibition above about 50%; inconclusive = no clear call, values can overlap the other calls
Each line names hits and unclear results; the compound was inactive in the other large screens; ! = a repeat was not active. Cut-off read from the data, not from the text of the source, unless noted: active = inhibition above about 30%; inconclusive = no clear call, values can overlap the other calls; inactive = below that.

N#CCCN(Cc1ccccc1)C(=S)NC(=O)c1ccccc1	BoNT A protease inconclusive, Bead autofluor 21936
Cc1onc(-c2ccccc2Cl)c1C(=O)Nc1cccnc1	Bead autofluor 20230
COc1cc(CN2CCC(C(=O)N3CCN(c4ccccc4F)CC3)CC2)ccc1O	Bead autofluor 23648
COc1ccc(/C=C(\NC(=O)c2ccco2)C(=O)N2CCCCC2)cc1	none
CCOc1cc(C)nc(NCCc2ccc(OC)c(OC)c2)n1	none
O=[N+]([O-])c1ccccc1C=NNc1ccccc1	none (no result: 3CLpro inhibitor, BJeLR viability)
CCc1nnc(NC(=O)C2CCCCC2)s1	Bead autofluor 22291
O=C(C1=C(O)C(=O)N(Cc2cccnc2)C1c1ccccn1)c1cccs1 (stereo unspecified)	none
Cc1ccc(C)c(NC(=O)CCC(=O)N/N=C/c2ccc[nH]2)c1	Bead autofluor 21086
CCOc1nc(NCCc2ccc(OC)c(OC)c2)nc(N2CCN(c3ccc(OC)cc3)CC2)n1	Bead autofluor 23445
COCC(=O)Nc1c(C(=O)Nc2ccccc2OC)oc2ccccc12	Bead autofluor 23967
Clc1ccc2oc(-c3cccnc3NCc3ccccc3)nc2c1	Bead autofluor 19024
CC(=O)c1cc2c(ccc3ccccc32)oc1=O	none
Cc1ccnc(N2CCC(C(=O)Nc3ccc4c(c3)CCC4)CC2)n1	Bead autofluor 17140
CCc1cc(C(=O)NNC(=S)NCc2ccccc2)cs1	none
C/C(=N\Nc1nc(N)cc(Cl)n1)c1cccc(N)c1	none
Cc1ccc(C(=O)Nc2cc(=O)n(C)c(=O)n2C)o1	BoNT A protease inconclusive, Bead autofluor 22513
Cc1cc(C(=O)Nc2cccnc2)cs1	Bead autofluor 23010
CCCCc1[nH]c(=O)c(C#N)c2c1CSC(C)(C)C2	Bead autofluor 22475
Nc1ccccc1-c1nc2ccccc2s1	none
CCCCN1C(=O)/C(=C2/Sc3ccc(OC)cc3N2CC)SC1=S	BoNT-F LC inh inconclusive
O=C(Cc1noc2ccccc12)Nc1ccc2ccccc2c1	Bead autofluor 21952
CCOc1ccc(NC(=O)CNC(=O)c2nn(-c3ccc(OC)c(OC)c3)c(=O)c3ccccc23)cc1	none
CCOc1cc2[nH]c(=S)n(Cc3ccc(C)o3)c(=O)c2cc1OCC	BoNT A protease inconclusive, Bead autofluor 17111
Cc1ccccc1C(O)c1ccccn1 (stereo unspecified)	Bead autofluor 24308
CC(C)(C)NC(=O)NC(=O)CSc1ncc(C(F)(F)F)cc1Cl	none
Cc1ccc(-c2cn3cccnc3n2)cc1NC(=O)c1ccc(Br)o1	Bead autofluor 17184
COCCNC(=O)C1(C)Cc2c(-c3ccc(N(C)C)cc3)ccnc2O1 (stereo unspecified)	none (no result: 3CLpro inhibitor, BJeLR viability)
O=C(NC(=S)Nc1ccccc1)C1CCCCC1	none
Cc1ccc(C)c(S(=O)(=O)N2CCN(C(=O)c3ccc(-n4cncn4)c([N+](=O)[O-])c3)CC2)c1	none (no result: 3CLpro inhibitor)
Cc1c(CC(=O)O)c(=O)oc2c(C)c(OCc3ccc(F)cc3Cl)ccc12	BoNT-F LC inh 34.6
COc1ccc(C(CCN(Cc2ccc(OC)c(OC)c2)C(C)=O)c2ccccc2)cc1 (stereo unspecified)	none
CC(C)Nc1nc(NC(C)C)nc(C(N)=O)n1	Bead autofluor 16247
Fc1cccc(CO/N=C/c2c(-c3ccccc3)nc3ccc(Cl)cn23)c1	Bead autofluor 16783
C(=C\c1ccccc1)/CN1CCN(C(c2cccs2)c2nnnn2-c2ccc3c(c2)OCCO3)CC1 (stereo unspecified)	none (no result: 3CLpro inhibitor, BJeLR viability)
CN(c1ccccc1)S(=O)(=O)c1cccc(NC(=O)CN2CCCc3ccccc32)c1	Bead autofluor 20032
O=C(CCSc1nc(-c2ccco2)cc(C(F)(F)F)n1)N1CCN(c2ccccc2)CC1	none
COC(=O)c1cc(Cl)c(NC(=O)c2cc(OC)c(OC)c(OC)c2)cc1OC	Bead autofluor 21669
CCOC(=O)c1cnc(-n2cc(C)cn2)nc1NCc1ccc2c(c1)OCO2	BoNT A protease inconclusive, Bead autofluor 21542
O=C(CSc1nnc(-c2cccs2)n1C1CC1)NCC1CCCO1 (stereo unspecified)	none (no result: 3CLpro inhibitor, BJeLR viability)
CN(CCNC(=O)c1ccc(CS(=O)(=O)c2c(Cl)cccc2Cl)o1)CCc1ccccc1	none
CSCCC(NC(=O)C1CCC(C)CC1)C(=O)NCCN1CCOCC1 (stereo unspecified)	Bead autofluor 22383
COc1ccccc1/C=C1\SC(=S)N(Nc2nc(C)cc(C)n2)C1=O	Bead autofluor 24819
COc1ccc(S(=O)(=O)N(CC(=O)NN=C2CCN(C)CC2)c2cc(Cl)ccc2OC)cc1OC	none
COc1ccc(C2c3ccc4ccccc4c3Oc3ncn(CCCN(C)C)c(=N)c32)cc1 (stereo unspecified)	BJeLR viability 53.7
COc1ccc(CCN(C)C(=O)C2CCN(Cc3ccc(C)cc3)CC2)cc1OC	none
CCS(=O)(=O)NCC(c1cccnc1)N1CCN(c2ccccc2F)CC1 (stereo unspecified)	none
CC(C)Oc1ccc(C2NC(=O)c3ccccc3O2)cc1 (stereo unspecified)	BoNT-F LC inh inconclusive
CC(C)(C)OC(=O)[C@H]1[C@H](c2ccc([N+](=O)[O-])cc2)C2(C(=O)c3ccccc3C2=O)C2c3ccccc3C=NN21 (stereo partly specified)	none
CC1=C(C(=O)N2CCC3(CC2)OCCO3)C2(CCC(C)CC2)OC1=O (stereo unspecified)	BoNT A protease inconclusive, Bead autofluor 21647
COc1ccc(OC)c(CN2CCN(C(=O)CNC(=O)c3ccc(C(C)(C)C)cc3)CC2)c1	none (no result: 3CLpro inhibitor, BJeLR viability)
CCOC(=O)C1(C)CCCN(C(=O)c2ccc(-c3ccccc3)cc2)C1 (stereo unspecified)	none (no result: 3CLpro inhibitor, BJeLR viability)
C[n+]1cccc2cccc([O-])c21	none (no result: BJeLR viability)
OCCNNC(=S)NC1CC2C=CC1C2 (stereo unspecified)	none
Cc1ccc(S(=O)(=O)Nc2ccc(S(=O)(=O)Nc3nccs3)cc2)cc1C	none (no result: 3CLpro inhibitor, BJeLR viability)
CC(=O)c1ccc(S(=O)c2ccccc2)cc1 (stereo unspecified)	none
COC(=O)CSc1nnc(-c2ccc(S(=O)(=O)N3CCCC3)cc2)o1	none
C=CCOc1ccc(CNC(C)(C)C)cc1OC	none
O=C(C1CCN(S(=O)(=O)c2ccccc2)CC1)N1CCOCC1	BoNT A protease inconclusive, Bead autofluor 16459
COc1ccc(NC(=O)CCC(=O)OC(C(=O)c2ccccc2)c2ccccc2)cc1 (stereo unspecified)	Bead autofluor 20295
O=S(=O)(c1ccc(F)cc1)N(CCO)CC(O)Cn1c2ccccc2c2ccccc21 (stereo unspecified)	Bead autofluor 16893
O=C1NC(=O)C2(Cc3ccccc3N3CCCC32)C(=O)N1Cc1ccccc1 (stereo unspecified)	BoNT A protease inconclusive, Bead autofluor 19390
COc1ccc(N(CC(O)CN2C(=O)NC(C)(C)C2=O)S(=O)(=O)c2ccc(C)cc2)cc1 (stereo unspecified)	Bead autofluor 23111
CCC(C)(C)c1ccc(OCCCC[n+]2ccc(C)cc2)c(C(C)(C)CC)c1	none (no result: BoNT A protease, BoNT-F LC inh, Anthrax LF inh2, Bead autofluor)
Cc1ccc(-c2csc3nnc(SCC(=O)Nc4nsc(-c5ccccc5)n4)n23)cc1	BoNT A protease inconclusive, Bead autofluor 21990
CCOC(=O)N1CCC(n2c(=S)[nH]c3cc(OCC)c(OCC)cc3c2=O)CC1	BoNT A protease inconclusive, Bead autofluor 18805
CC(C)Oc1ccc(CNC(=O)c2cc(S(=O)(=O)N3CCOCC3)cn2C)cc1	none
Cc1ccc2c(c1)Oc1ccccc1C=C2C(=O)O	none
